# Experimental data reported in the supplement of paper PMC7724964.
# Molecular target: T1, DVL2 416-511 DEP (domain begin residue: 416, domain end residue: 511), O14641
# T1 chain: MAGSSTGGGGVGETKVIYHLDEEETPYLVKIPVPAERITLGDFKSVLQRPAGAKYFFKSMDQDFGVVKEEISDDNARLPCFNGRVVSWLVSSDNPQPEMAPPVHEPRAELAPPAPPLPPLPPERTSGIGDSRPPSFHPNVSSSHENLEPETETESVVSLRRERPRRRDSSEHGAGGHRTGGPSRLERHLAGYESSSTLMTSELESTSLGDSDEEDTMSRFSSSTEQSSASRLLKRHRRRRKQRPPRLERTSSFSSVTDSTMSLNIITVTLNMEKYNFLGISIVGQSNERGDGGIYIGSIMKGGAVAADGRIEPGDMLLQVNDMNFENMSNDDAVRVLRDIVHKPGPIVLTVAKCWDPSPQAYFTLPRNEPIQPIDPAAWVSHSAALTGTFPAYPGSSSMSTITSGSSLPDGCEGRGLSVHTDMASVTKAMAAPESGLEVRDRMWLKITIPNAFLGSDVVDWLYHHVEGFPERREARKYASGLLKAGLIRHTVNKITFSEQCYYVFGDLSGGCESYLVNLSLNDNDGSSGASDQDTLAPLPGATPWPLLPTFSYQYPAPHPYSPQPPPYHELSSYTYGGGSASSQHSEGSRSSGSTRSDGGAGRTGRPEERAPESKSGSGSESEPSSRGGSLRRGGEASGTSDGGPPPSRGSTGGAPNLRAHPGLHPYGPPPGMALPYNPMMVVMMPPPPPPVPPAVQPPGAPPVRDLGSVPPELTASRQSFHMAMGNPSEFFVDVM
# Assay: phage ELISA signal ratio (GST-PRM binding over GST background); higher = stronger binding of peptide-phage to the PRM
# How it was run: (§1)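 An M13 phage library with randomized hexadecapeptides on the gene-8 major coat protein, each peptide lacking cysteine and flanked by glycine, was selected for five rounds against human peptide recognition domains fused to the C-terminus of glutathione S-transferase (GST) and expressed in 96-well plates. Approximately 48 clones from rounds 4 and 5 went to phage ELISA. The reported value is the ELISA signal on the GST-domain fusion over the signal on GST alone, and positive clones were sequenced.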
row,Binder,phage ELISA signal ratio
1,YWFWNPEIMDAQYMPV,7.02
2,MWYWDPGENTAIWVEQ,22.1
3,QAVPMWQDEHGYWWWN,33.3
4,IYWDWEDGYIYEHQPE,18.2
5,LWFWDVETGNAYKTQE,14.1

# Molecular target: DOK4 130-237 IRS (domain begin residue: 130, domain end residue: 237), Q8TEW6
# Assay: as above
# How it was run: as §1
# Chain of DOK4 130-237 IRS (domain begin residue: 130, domain end residue: 237), Q8TEW6 (Q8TEW6 whole entry): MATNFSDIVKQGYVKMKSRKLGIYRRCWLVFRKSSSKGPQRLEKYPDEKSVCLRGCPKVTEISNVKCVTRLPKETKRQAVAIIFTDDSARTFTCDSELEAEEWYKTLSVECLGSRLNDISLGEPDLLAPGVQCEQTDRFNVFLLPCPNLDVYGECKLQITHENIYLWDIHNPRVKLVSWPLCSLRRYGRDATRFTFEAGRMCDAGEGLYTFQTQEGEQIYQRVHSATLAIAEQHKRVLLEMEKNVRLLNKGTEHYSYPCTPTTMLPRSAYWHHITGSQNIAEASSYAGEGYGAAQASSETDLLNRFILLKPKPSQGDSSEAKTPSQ
row,Binder,phage ELISA signal ratio
1,GWDDQIWTWSPMYMPV,19
2,YELSWTHTPWSHFIAT,6.86
3,EHLRPEMDWTYVWWEH,4.35
4,MWEWTDNPSYTIPGQQ,7.86
5,DDMIWQWQMNPIWMMD,11.5
6,YETPEPQWLWVMNPIH,14.6
7,FEWTSSPVWSDHQEHN,11.5

# Molecular target: DYNLL1 1-89 Dynein_light (domain begin residue: 1, domain end residue: 89), P63167
# Assay: as above
# How it was run: as §1
# Chain of DYNLL1 1-89 Dynein_light (domain begin residue: 1, domain end residue: 89), P63167 (P63167 whole entry): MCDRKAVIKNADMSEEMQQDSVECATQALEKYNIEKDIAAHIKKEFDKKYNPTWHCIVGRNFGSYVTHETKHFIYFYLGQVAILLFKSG
row,Binder,phage ELISA signal ratio
1,LQTPDWMWAPNVLESM,6.16
2,VQTDWYGVDGFWVPVL,18.1
3,TQTPVWGMDGWMWVTV,19.5
4,VQTDPWVGQLGDFMFV,17.1
5,TQTGMWDETDSREHWD,11.5
6,TQTEFYASDWWMMENV,15.6

# Molecular target: T2, DVL3 407-503 DEP (domain begin residue: 407, domain end residue: 503), Q92997
# T2 chain: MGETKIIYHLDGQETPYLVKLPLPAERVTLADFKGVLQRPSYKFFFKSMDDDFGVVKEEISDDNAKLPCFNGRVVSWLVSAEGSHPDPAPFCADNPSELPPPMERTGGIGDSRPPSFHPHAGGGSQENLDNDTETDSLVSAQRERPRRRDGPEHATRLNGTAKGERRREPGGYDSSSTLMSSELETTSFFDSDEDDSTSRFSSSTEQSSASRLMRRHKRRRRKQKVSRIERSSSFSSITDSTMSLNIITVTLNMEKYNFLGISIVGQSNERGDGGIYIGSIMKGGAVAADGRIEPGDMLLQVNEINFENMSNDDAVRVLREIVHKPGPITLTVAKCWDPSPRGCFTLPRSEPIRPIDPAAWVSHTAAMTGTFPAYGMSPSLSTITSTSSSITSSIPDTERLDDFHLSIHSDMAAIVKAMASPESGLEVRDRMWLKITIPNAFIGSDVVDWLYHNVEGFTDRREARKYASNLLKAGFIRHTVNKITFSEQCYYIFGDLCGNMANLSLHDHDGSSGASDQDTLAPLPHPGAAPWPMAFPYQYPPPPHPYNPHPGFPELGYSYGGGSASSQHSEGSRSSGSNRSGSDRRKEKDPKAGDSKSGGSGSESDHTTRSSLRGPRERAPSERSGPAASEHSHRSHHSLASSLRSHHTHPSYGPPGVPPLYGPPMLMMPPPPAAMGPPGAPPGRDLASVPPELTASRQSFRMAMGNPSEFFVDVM
# Assay: as above
# How it was run: as §1
row,Binder,phage ELISA signal ratio
1,WQMNHLEEWRAYAETL,24.2
2,MDGWFWDHAPHFTMDF,4.23
3,PDLAAWRIWIMEEEQV,22.4

# Molecular target: T3, DOK2 146-252 IRS (domain begin residue: 146, domain end residue: 252), O60496
# T3 chain: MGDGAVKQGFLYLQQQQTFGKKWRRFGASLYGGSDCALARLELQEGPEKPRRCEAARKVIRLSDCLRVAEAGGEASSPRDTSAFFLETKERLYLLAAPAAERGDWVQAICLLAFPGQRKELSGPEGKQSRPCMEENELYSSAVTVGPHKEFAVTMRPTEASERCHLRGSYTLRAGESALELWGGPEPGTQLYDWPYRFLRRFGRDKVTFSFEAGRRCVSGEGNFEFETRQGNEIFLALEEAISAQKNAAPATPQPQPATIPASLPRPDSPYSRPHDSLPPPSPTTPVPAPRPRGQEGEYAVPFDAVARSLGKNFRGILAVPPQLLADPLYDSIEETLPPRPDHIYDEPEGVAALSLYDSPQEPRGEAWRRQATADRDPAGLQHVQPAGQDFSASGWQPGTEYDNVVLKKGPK
# Assay: as above
# How it was run: as §1
row,Binder,phage ELISA signal ratio
1,VVNEQHGWKWMILEHE,20.7
2,DLDFMWWDNPVHETDL,16.8

# Molecular target: T4, DOK7 105-219 IRS (domain begin residue: 105, domain end residue: 219), Q18PE1
# T4 chain: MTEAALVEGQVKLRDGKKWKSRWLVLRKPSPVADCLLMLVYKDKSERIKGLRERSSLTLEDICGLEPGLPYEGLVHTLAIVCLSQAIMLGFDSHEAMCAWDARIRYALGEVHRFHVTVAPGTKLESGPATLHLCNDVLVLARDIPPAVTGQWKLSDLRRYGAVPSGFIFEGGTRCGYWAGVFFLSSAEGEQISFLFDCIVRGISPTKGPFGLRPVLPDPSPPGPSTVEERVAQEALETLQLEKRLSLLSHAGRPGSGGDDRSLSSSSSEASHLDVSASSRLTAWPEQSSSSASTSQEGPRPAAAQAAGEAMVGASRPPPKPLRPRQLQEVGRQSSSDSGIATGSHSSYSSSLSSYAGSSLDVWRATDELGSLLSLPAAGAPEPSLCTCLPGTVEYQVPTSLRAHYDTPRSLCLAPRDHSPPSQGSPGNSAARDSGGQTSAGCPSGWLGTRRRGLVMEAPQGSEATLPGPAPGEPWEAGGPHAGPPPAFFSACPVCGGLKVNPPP
# Assay: as above
# How it was run: as §1
row,Binder,phage ELISA signal ratio
1,FETTWVLENGWWLPQA,9.36

# Molecular target: T5, DOK3 213-322 IRS (domain begin residue: 213, domain end residue: 322), Q7L591
# T5 chain: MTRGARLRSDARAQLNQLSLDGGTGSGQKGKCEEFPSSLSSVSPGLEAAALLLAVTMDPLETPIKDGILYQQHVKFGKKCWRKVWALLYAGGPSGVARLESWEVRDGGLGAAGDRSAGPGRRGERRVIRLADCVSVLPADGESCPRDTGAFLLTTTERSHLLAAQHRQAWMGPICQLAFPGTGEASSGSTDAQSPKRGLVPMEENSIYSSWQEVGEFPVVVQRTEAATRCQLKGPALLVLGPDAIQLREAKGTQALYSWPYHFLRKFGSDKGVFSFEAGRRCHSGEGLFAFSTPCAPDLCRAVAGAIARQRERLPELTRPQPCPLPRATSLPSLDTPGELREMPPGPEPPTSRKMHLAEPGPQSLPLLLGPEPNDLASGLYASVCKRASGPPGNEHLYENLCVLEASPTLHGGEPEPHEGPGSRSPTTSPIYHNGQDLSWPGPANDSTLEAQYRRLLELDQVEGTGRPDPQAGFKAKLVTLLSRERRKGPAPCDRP
# Assay: as above
# How it was run: as §1
row,Binder,phage ELISA signal ratio
1,NQLRFNPQWTVPNFRN,3.31
2,VWEEVMTMEQWQWHNF,5.77

# Molecular target: DOK5 130-237 IRS (domain begin residue: 130, domain end residue: 237), Q9P104
# Assay: as above
# How it was run: as §1
row,Binder,phage ELISA signal ratio
1,DWVWTIPFEQVFSEVM,4.96
2,GVGWAKQIEWTVSPMM,3.95

# Molecular target: T6, DVL1 406-503 DEP (domain begin residue: 406, domain end residue: 503), O14640
# T6 chain: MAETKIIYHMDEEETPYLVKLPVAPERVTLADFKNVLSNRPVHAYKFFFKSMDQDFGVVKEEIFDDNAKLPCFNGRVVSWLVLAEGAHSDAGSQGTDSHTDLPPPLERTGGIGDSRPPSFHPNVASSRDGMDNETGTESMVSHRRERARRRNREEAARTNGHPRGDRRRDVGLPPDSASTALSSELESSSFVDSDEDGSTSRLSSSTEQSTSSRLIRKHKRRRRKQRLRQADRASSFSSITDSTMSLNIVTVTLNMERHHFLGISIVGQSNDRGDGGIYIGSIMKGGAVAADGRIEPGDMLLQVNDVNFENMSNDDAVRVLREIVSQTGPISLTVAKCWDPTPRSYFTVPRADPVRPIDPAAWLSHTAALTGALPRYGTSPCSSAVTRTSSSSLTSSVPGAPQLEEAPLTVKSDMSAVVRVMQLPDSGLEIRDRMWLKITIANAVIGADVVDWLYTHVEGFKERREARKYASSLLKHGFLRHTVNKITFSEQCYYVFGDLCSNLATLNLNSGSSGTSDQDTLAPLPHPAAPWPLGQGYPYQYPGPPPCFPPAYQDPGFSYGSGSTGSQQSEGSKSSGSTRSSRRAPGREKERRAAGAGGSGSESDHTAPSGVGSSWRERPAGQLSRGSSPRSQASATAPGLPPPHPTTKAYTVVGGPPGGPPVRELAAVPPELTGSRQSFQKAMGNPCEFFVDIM
# Assay: as above
# How it was run: as §1
row,Binder,phage ELISA signal ratio
1,WEWQFWQDYMAQFPSE,3.48
